# Results taken from PubChem BioAssay (Tox21).
# Where “and” joins values, the source holds several entries; their conditions need not be identical. Equal entries are not always repeated. Results filed as inconclusive are left out. Some compounds were tested as several samples or in several runs, with calls that do not always agree. Calls of active or inactive are those of the source. Unless noted, the call rests on the fitted dose curve; in most records, active means well fitted curve in the direction sought with a large enough effect in the repeat runs; inconclusive means weak or mixed curves; inactive means no such curve, though single readings can be large; an effect the other way counts as inactive or inconclusive.
# Key:
# [1] = qHTS assay to identify small molecule agonists of the hypoxia (HIF-1) signaling pathway - cell viability counter screen (AID 1224844; calls by dose curve; further: nearly all actives have a fitted effect of over 50% in size; further: potency means the concentration at half of the fitted maximal effect)
# Procedure, shortened: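 HRE-bla ME-180 cells, 2,000/well in 0.5% dialyzed FBS medium, treated 17 h at 37C with compounds. Viability read in the same wells as the bla reporter, by CellTiter-Glo luminescence after 30 min at room temperature.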
# [2] = qHTS assay to identify small molecule agonists of H2AX (AID 1224845; active means well fitted activation curve with a large enough effect in the signal ratio in the repeat runs, not every such curve was filed as active; the % refers to the signal ratio; further: on the % scale 0 is the no-effect control and ±100 the full control effect)
# Procedure, shortened: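 Phospho-H2AX Ser139 measured by HTRF (ex 320 nm; em 665 and 620 nm) after 24 hr antibody incubation. Compounds, 15 concentrations, 0.76% DMSO, were applied to CHO-K1 cells for 3hr at 37C before lysis.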
# [3] = qHTS assay to identify small molecule agonists of the hypoxia (HIF-1) signaling pathway (AID 1224846; active means well fitted activation curve with a large enough effect in the signal ratio in the repeat runs, not every such curve was filed as active; the % refers to the signal ratio; further: on the % scale 0 is the no-effect control and ±100 the full control effect)
# Procedure, shortened: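 HRE-bla ME-180 beta-lactamase reporter cells in medium with 0.5% dialyzed FBS, pre-incubated 5 h then exposed to compounds 17 h at 37C, 5% CO2; reporter induction read with CCF4-AM FRET substrate.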
# [4] = qHTS assay to identify small molecule agonists of the estrogen related receptor (ERR) signaling pathway from Tox21 library (AID 1224849; calls by dose curve; further: on the % scale 0 is the no-effect control and ±100 the full control effect; nearly all actives have a fitted effect of over 15% in size); conditions: ERR reporter cell line, ONE-Glo luciferase, 18 h
# Procedure, shortened: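 ERR reporter cells (NTP line) pre-incubated 6 hours at 37 C, then exposed to compounds for 18 hours at 37 C. ONE-Glo luciferase luminescence was read after 30 minutes at room temperature.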
# [5] = qHTS RealTime-Glo MT Cell Viability Assay in HepG2 cells - 24 hour (AID 1224867); further: nearly all actives have a fitted effect of over 50% in size; further: potency means the concentration at half of the fitted maximal effect
# Procedure, shortened: (§1)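 HepG2 cells were seeded at 600 cells/well together with NanoLuc luciferase and a cell-permeant prosubstrate, preincubated 5 h at 37 C/5% CO2, then pin-dosed with compounds in DMSO. Nonlytic luminescence from viable cells was read at each time point.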
# [6] = A CellTox Green Cytotoxicity Assay to monitor cytotoxicity in HEK293 cells - 0 hour (AID 1224869); further: on the % scale 0 is the no-effect control and ±100 the full control effect; nearly all actives have a fitted effect of over 50% in size
# Procedure, shortened: (§2)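 HEK293 cells, 600/well, were preincubated 5 hours and then exposed to compounds at 37 C for up to 40 hours. A cell-impermeant cyanine dye staining dead-cell DNA was read by fluorescence at 0, 8, 16, 24, 32 and 40 h time points.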
# [7] = qHTS RealTime-Glo MT Cell Viability Assay in HepG2 cells - 40 hour (AID 1224870); further: nearly all actives have a fitted effect of over 50% in size; further: potency means the concentration at half of the fitted maximal effect
# Procedure, shortened: (§3)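 Real-time viability: cells seeded at 600 per well together with NanoLuc and cell-permeant prosubstrate, compounds added after 5 h incubation. Luminescence tracked at 0, 8, 16, 24, 32 and 40 h of exposure.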
# [8] = qHTS RealTime-Glo MT Cell Viability Assay in HepG2 cells - 8 hour (AID 1224873); further: nearly all actives have a fitted effect of over 55% in size; further: potency means the concentration at half of the fitted maximal effect
# Procedure, shortened: as §3
# [9] = A CellTox Green Cytotoxicity Assay to monitor cytotoxicity in HEK293 cells - 24 hour (AID 1224875); further: nearly all actives have a fitted effect of over 45% in size; further: potency means the concentration at half of the fitted maximal effect; on activity change: on the % scale 0 is the no-effect control and ±100 the full control effect
# Procedure, shortened: as §2
# [10] = A CellTox Green Cytotoxicity Assay to monitor cytotoxicity in HepG2 cells - 16 hour (AID 1224876); further: nearly all actives have a fitted effect of over 45% in size; further: potency means the concentration at half of the fitted maximal effect
# Procedure, shortened: (§4)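 HepG2 cells, 600/well, preincubated 5 h with CellTox Green dye, then exposed to Tox21 compounds in DMSO at 37 C for up to 40 h. Dead-cell DNA fluorescence read at the indicated time point.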
# [11] = A CellTox Green Cytotoxicity Assay to monitor cytotoxicity in HepG2 cells - 24 hour (AID 1224878); further: nearly all actives have a fitted effect of over 45% in size; further: potency means the concentration at half of the fitted maximal effect; on Cytotoxicity: on the % scale 0 is the no-effect control and ±100 the full control effect
# Procedure, shortened: as §4
# [12] = A CellTox Green Cytotoxicity Assay to monitor cytotoxicity in HepG2 cells - 40 hour (AID 1224879); further: nearly all actives have a fitted effect of over 40% in size; further: potency means the concentration at half of the fitted maximal effect
# Procedure, shortened: as §4
# [13] = qHTS RealTime-Glo MT Cell Viability Assay in HEK293 cells - 0 hour (AID 1224880); further: top concentration of the series differs between compounds; on the % scale 0 is the no-effect control and ±100 the full control effect; nearly all actives have a fitted effect of over 45% in size
# Procedure, shortened: (§5)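 600 cells/well were plated with the nonlytic NanoLuc/prosubstrate reagent, pre-incubated 5 h, then given 23 nL of compound in DMSO. Incubation at 37 C for 40 h, with luminescence from viable-cell-reduced substrate read repeatedly from 0 h.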
# [14] = qHTS assay to identify small molecule agonists of H2AX - cell viability counter screen (AID 1224847; calls by dose curve; further: potency means the concentration at half of the fitted maximal effect; nearly all actives have a fitted effect of over 30% in size)
# Procedure, shortened: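 Viability of CHO-K1 (wild type) cells after 3 hr compound exposure was measured by CellTiter-Glo luminescence.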
# [15] = qHTS assay to identify small molecule antagonists of the estrogen related receptor (ERR) signaling pathway from Tox21 library (AID 1224848)
# Procedure, shortened: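 Reading was by luminescence 30 min after ONE-Glo addition. Before that, ERR cells at 2,000 per well had rested 6 h at 37 C/5% CO2 and then received pin-tooled compounds in DMSO for 18 h at 37 C.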
# [16] = qHTS RealTime-Glo MT Cell Viability Assay in HEK293 cells - 32 hour (AID 1224868)
# Procedure, shortened: (§6)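 HEK293 cells were seeded at 600 cells/well together with NanoLuc luciferase and cell-permeant prosubstrate, preincubated 5 h at 37 C/5% CO2, then given compound in DMSO by pintool. Luminescence from viable-cell prosubstrate reduction was read repeatedly over 40 h.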
# [17] = A CellTox Green Cytotoxicity Assay to monitor cytotoxicity in HEK293 cells - 40 hour (AID 1224871); further: nearly all actives have a fitted effect of over 45% in size; further: potency means the concentration at half of the fitted maximal effect
# Procedure, shortened: as §2
# [18] = qHTS RealTime-Glo MT Cell Viability Assay in HEK293 cells - 16 hour (AID 1224872)
# Procedure, shortened: as §6
# [19] = qHTS RealTime-Glo MT Cell Viability Assay in HEK293 cells - 40 hour (AID 1224874); conditions: RealTime-Glo luminescence; max response: stronger effect = lower value
# Procedure, shortened: as §5
# [20] = qHTS RealTime-Glo MT Cell Viability Assay in HepG2 cells - 32 hour (AID 1224877); further: nearly all actives have a fitted effect of over 55% in size; further: potency means the concentration at half of the fitted maximal effect
# Procedure, shortened: as §1
# [21] = at 92.4 µM (top of the series) unless noted
smiles,measurement,setting,value
CCN(C(=O)N(CC)c1ccccc1)c1ccccc1,Potency,[1],inactive
same,Potency,[2],inactive
same,Potency,[3],inactive
same,"activity change, positive = activation",[4]; [21],-25.8% (inactive)
same,Potency,[5],inactive
same,Potency,[6],inactive
same,Potency,[7],inactive
same,Potency,[8],inactive
same,Potency,[9],inactive
same,Potency,[10],inactive
same,Potency,[11],inactive
same,Potency,[12],inactive
same,Potency,[13],inactive
Oc1ccc(Cl)cc1Sc1cc(Cl)ccc1O,Potency,[1],26.8 µM (active)
same,Potency,[2],inactive
same,Potency,[14],35.7 µM (active)
same,Potency,[15],10.8 µM (active) and 11.9 µM (active)
same,"activity change, positive = activation",[4]; at 42.5 µM (top of the series),-51.1% (inactive)
same,"activity change, positive = activation",[4]; at 92.4 µM (top of the series),-52% (inactive)
same,Potency,[16],19.5 µM (active) and 23.9 µM (active)
same,Potency,[6],inactive
same,Potency,[17],38.8 µM (active) and inactive
same,Potency,[18],21.8 µM (active)
same,Potency,[19],19.5 µM (active) and 23.9 µM (active)
same,Potency,[10],inactive
same,Potency,[11],43.6 µM (active)
same,Potency,[12],48.9 µM (active) and 26.8 µM (active)
same,Potency,[13],inactive
Cc1cc(CCN2CCN(c3nsc4ccccc34)CC2)cc2c1NC(=O)CC2(C)C,Potency,[1],38.9 µM (active)
same,Potency,[2],inactive
same,Potency,[14],113 µM (active)
same,Potency,[15],5.45 µM (active)
same,"activity change, positive = activation",[4]; [21],-74.7% (inactive)
same,Potency,[5],54.9 µM (active)
same,Potency,[16],7.76 µM (active)
same,Potency,[6],inactive
same,Potency,[17],49 µM (active)
same,Potency,[18],13.8 µM (active)
same,Potency,[19],6.92 µM (active)
same,Potency,[9],49 µM (active)
same,Potency,[20],54.9 µM (active)
same,Potency,[13],inactive
OCCCCCCCCCCCCBr,Potency,[1],44.3 µM (active)
same,Potency,[2],inactive
same,Potency,[3],inactive
same,Potency,[14],102 µM (active)
same,Potency,[5],inactive
same,Potency,[6],inactive
same,Potency,[7],inactive
same,Potency,[17],inactive
same,Potency,[8],inactive
same,Potency,[19],11.1 µM (active)
same,Potency,[9],inactive
same,Potency,[10],inactive
same,Potency,[20],inactive
same,Potency,[11],inactive
same,Potency,[12],11.1 µM (active)
same,Potency,[13],inactive
CCCC(c1cc(C(C)(C)C)c(O)cc1C)c1cc(C(C)(C)C)c(O)cc1C,Potency,[1],9.89 µM (active)
same,Potency,[2],inactive
same,Potency,[14],25.6 µM (active)
same,Potency,[15],15.5 µM (active)
same,"activity change, positive = activation",[4]; [21],-83.3% (inactive)
same,Potency,[5],39.4 µM (active)
same,Potency,[16],19.7 µM (active)
same,Potency,[6],inactive
same,Potency,[7],31.3 µM (active)
same,Potency,[17],49.6 µM (active)
same,Potency,[18],24.8 µM (active)
same,Potency,[8],39.4 µM (active)
same,Potency,[19],17.6 µM (active)
same,Potency,[9],55.6 µM (active)
same,Potency,[10],44.2 µM (active)
same,Potency,[11],39.4 µM (active)
same,Potency,[12],31.3 µM (active)
same,Potency,[13],inactive
NC(=NCCCCCCN=C(N)/N=C(\N)Nc1ccc(Cl)cc1)/N=C(\N)Nc1ccc(Cl)cc1,Potency,[1],24.4 µM (active)
same,Potency,[2],inactive
same,Potency,[3],inactive
same,Potency,[16],8.67 µM (active) [middle of 5 runs]
same,Potency,[6],inactive
same,Potency,[17],15.8 µM (active) [middle of 4 runs]
same,Potency,[18],19.8 µM (active) [middle of 4 runs]
same,Potency,[8],48.7 µM (active) and 44.4 µM (active) and inactive
same,Potency,[19],6.88 µM (active) [middle of 5 runs]
same,Potency,[9],24.4 µM (active) [middle of 4 runs]
same,Potency,[10],19.8 µM (active) [middle of 4 runs]
same,Potency,[11],21.8 µM (active) [middle of 4 runs]
same,Potency,[13],inactive
